# HepG2 tox-1: counter-screen for TGF-b inhibitors: cytotoxicity in HepG2 cells. HepG2 CAGA-GFP viability, ATP luminescence, 18 h. Potency, µM (highest dose often 46.1 µM), inactives show at the top dose activity change, negative = cytotoxicity, actives largely listed as cytotoxic. actives 0.76% (n = 410,000)
#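 CellTiter-Glo luminescence gave cytotoxicity after 18 hours at 37 degrees C. The cells were HepG2 CAGA-GFP in 1% FBS DMEM, stimulated with 500 pg/mL TGF-beta after compound addition. %Activity was normalised to no-cell wells (complete cell-killing) and DMSO (no toxicity), and curves were fitted and classified.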
# ATXN viability: cell viability loss in ATXN counter-screen; S2 cells (HEK-293 line with an ATXN2-luciferase reporter) viability, CellTiter-Fluor protease fluorescence, 24 h; Potency, µM (titrated, usually from 56.7 µM), usual class: cytotoxic; actives 0.49% (n = 400,000); note: nearly all actives have a fitted effect of over 40% in size
# ATXN2 expr inh: inhibitors of ATXN2 expression; Potency, µM (top dose mostly 57 µM), for inactives: at the highest dose activity change, negative = inhibition, actives largely listed as inhibitors; HEK-293 ATXN2-luciferase reporter, luminescence, 24 h; actives 0.72% (n = 360,000); note: % is set by controls: 0 for no effect and ±100 for the full control effect; nearly all actives have a fitted effect of over 55% in size
#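 ATXN2-luciferase reporter cells (luciferase flanked by upstream and downstream ATXN2 gene portions) were treated 24 h at 37 °C with compounds at up to 57 uM. SteadyGlo luminescence gave expression; GF-AFC fluorescence gave viability.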
# GLP-1R inv ag: GLP-1 receptor (human) inverse agonism; actives 1.6% (n = 410,000); Potency, µM (titrated, usually from 38.3 µM), for inactives: at the highest dose activity change, negative = inhibition, usual class: inhibitors; AID 624417; HEK293 GLP-1R CRE-luciferase, luminescence, 24 h; GLP-1R form is constitutively active; note: % is set by controls: 0 for no effect and ±100 for the full control effect; nearly all actives have a fitted effect of over 55% in size
# Target sequence (P43220 whole entry, looked up): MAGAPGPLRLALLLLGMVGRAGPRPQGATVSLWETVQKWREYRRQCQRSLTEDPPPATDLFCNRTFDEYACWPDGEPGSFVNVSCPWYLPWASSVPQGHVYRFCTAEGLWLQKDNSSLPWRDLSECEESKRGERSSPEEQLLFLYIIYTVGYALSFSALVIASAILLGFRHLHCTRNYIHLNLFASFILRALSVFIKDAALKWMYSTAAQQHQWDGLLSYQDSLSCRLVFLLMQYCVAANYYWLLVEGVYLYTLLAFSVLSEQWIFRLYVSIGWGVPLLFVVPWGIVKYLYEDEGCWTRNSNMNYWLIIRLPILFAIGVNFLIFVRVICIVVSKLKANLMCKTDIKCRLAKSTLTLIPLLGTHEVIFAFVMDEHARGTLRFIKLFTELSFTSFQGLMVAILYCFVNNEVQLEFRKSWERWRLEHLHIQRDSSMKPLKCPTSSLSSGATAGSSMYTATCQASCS
#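 Readout was luciferase luminescence, measured 12 min after detection reagent at room temperature. Beforehand, GLP-1R reporter HEK293 cells had sat 12 h, then received compounds for 24 hr at 37 deg C.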
# GLP-1R agonist: agonists of human GLP-1 receptor | actives 0.007% (n = 380,000) | HEK293 GLP-1R CRE-luciferase, luminescence, 4-6 h; cells express a hypersensitive GLP-1R form | AID 624172 | Potency, µM (series often up to 45.6 µM), for inactives: at the top dose activation, actives largely listed as activators; note: % of control where 0% means no effect
# TGFb inhibitor: TGF-b pathway inhibition. HepG2 CAGA-GFP TGF-b/SMAD3 reporter, GFP fluorescence, 18 h; TGF-beta stimulated, 500 pg/mL final. Potency, µM (series often up to 46.1 µM), for the others: at the highest dose activity, negative = inhibition, hits mostly inhibitors. actives 1.2% (n = 410,000). AID 588855; note: % is set by controls: 0 for no effect and ±100 for the full control effect; nearly all actives have a fitted effect of over 65% in size
#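 HEPG2 CAGA-GFP reporter cells (1000/well, DMEM with 1% FBS) received compounds, then recombinant TGF-beta at 500 pg/mL final for 18 hours at 37 degrees C. Per-cell GFP summed per well was normalised to unstimulated and stimulated DMSO controls before curve fitting.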
# TGFb confirm: confirmation of TGF-b signaling inhibitors in HepG2 reporter cells. shares compounds with TGFb inhibitor. HepG2 CAGA-GFP TGF-b reporter, GFP fluorescence, 18 h; cells stimulated with TGF-beta, 500 pg/mL. Potency, µM (doses to about 46.1 µM), for inactives: at the highest dose activity, negative = inhibition, most hits filed as inhibitors. actives 63% (n = 1,600); note: % is set by controls: 0 for no effect and ±100 for the full control effect; nearly all actives have a fitted effect of over 65% in size
# HepG2 tox-2: toxic to HepG2 cells in TGF-b counterscreen. shares compounds with TGFb inhibitor. HepG2 CAGA-GFP viability, ATP luminescence, 18 h; cells stimulated with TGF-beta, 500 pg/mL. Potency, µM (series often up to 46.1 µM), inactives show top-dose activity, negative = cytotoxicity, hits mostly inhibitors. actives 27% (n = 1,600); note: % is set by controls: 0 for no effect and ±100 for the full control effect; nearly all actives have a fitted effect of over 70% in size
# TGFb CCL64 inh: orthogonal confirmation of TGF-b inhibitors in CCL64 cells; shares compounds with TGFb inhibitor; CCL64 CAGA-GFP reporter, TGF-b stimulated, GFP fluorescence, 18 h; Potency, µM (top dose mostly 46.1 µM), without a hit: top-dose activity, negative = inhibition, most hits filed as inhibitors; actives 41% (n = 1,600); AID 720536; note: nearly all actives have a fitted effect of over 65% in size
# TGFb COP inh: blocks TGF-b signaling in HepG2 COP reporter; HepG2 COP-GFP TGF-b reporter, GFP fluorescence, 18 h; cells stimulated by added recombinant TGF-beta; Potency, µM (titrated, usually from 46.1 µM), for the others: at the highest dose activity, negative = inhibition, usual class: inhibitors; shares compounds with TGFb inhibitor; actives 3% (n = 1,600); AID 720537; note: nearly all actives have a fitted effect of over 70% in size
# Numbers without * were called inactive; i = inactive; ? = inconclusive; nt = no result given. Only some compounds are listed: those with a hit (about 3.7% of all), similar ones and a draw of the others. Calls come from the whole dose curve; as a rule, active = well fitted curve in the direction sought with a large enough effect; inconclusive = small, poorly fitted or top-dose-only effect, or another doubt; inactive = no such curve, though single readings can be large; an effect the other way counts as inactive or inconclusive. Potency is the fitted concentration of half-maximal effect.
SMILES,HepG2 tox-1,ATXN viability,ATXN2 expr inh,GLP-1R inv ag,GLP-1R agonist,TGFb inhibitor,TGFb confirm,HepG2 tox-2,TGFb CCL64 inh,TGFb COP inh
CC(C)[C@@]1(NC(=O)[C@H]2CC3c4cccc5[nH]cc(c45)C[C@H]3N(C)C2)O[C@@]2(O)C3CCCN3C(=O)[C@@H](Cc3ccccc3)N2C1=O (some centres not stated),nt,nt,nt,nt,2.2%,nt,nt,nt,nt,nt
CC(N)[C@H](O)c1ccc(O)c(O)c1 (some centres not stated),2.7%,nt,nt,nt,nt,-24.1%,nt,nt,nt,nt
Clc1ccccc1N1CCNCC1,nt,i,7.0%,nt,nt,nt,nt,nt,nt,nt
S=C(NCCc1ccccc1)N1Cc2cc(N3CCCCC3)ccc2-n2nncc2C1,-25.7%,i,-4.3%,?,5.4%,10µM*,?,-8.5%,-29.9%,2.3%
CCCCn1nnnc1C(c1cccc2ccccc12)N1CCC2(CC1)C(=O)NCN2c1ccccc1 (configuration not stated),-4.6%,?,-38.4%,?,-0.4%,17.8µM*,14.6µM*,?,?,59.9%
COc1ccc(CN2Cc3cc(-c4cccc(F)c4)ccc3-n3nncc3C2)cc1,13.0%,i,-1.7%,23.3%,-1.1%,11.2µM*,14.6µM*,?,?,0.3%
BrCC1C[n+]2c(SCc3ccccc3)nc3sc4c(c3c2O1)CCCC4 (configuration not stated),-30.9%,i,33.3%,29.3%,?,17.0%,nt,nt,nt,nt
Clc1cccc(N2Cc3cc(-c4ccccc4)ccc3-n3nncc3C2)c1,8.91µM*,nt,22.4µM*,-7.5%,-11.1%,7.94µM*,20.6µM*,?,6.51µM*,32.1%
O=C1NCN(c2ccccc2)C12CCN(C(c1ccccc1)c1nnnn1C1CCCC1)CC2 (configuration not stated),-1.8%,?,-24.4%,?,-1.4%,11.2µM*,?,2.5%,20.6µM*,3.4%
CC(C)(C)NCC(O)c1cc(Cl)c(N)c(Cl)c1 (configuration not stated),-11.4%,?,-9.5%,50.0%,?,4.8%,nt,nt,nt,nt
Fc1cccc(-c2ccc3c(c2)CN(C(=S)NCCc2ccccc2)Cc2cnnn2-3)c1,-1.4%,i,-30.8%,?,-0.4%,11.2µM*,?,-28.9%,?,-6.7%
Nc1c2c(nc3sc4c(c13)CCCCC4)CCCC2,-14.2%,?,-13.6%,?,-1.7%,20µM*,14.6µM*,?,?,94.1%
O=C(c1ccc(Cl)cc1)c1cn(Cc2ccccc2)c2cc3c(cc2c1=O)OCCO3,-11.7%,i,0.0%,?,nt,-13.4%,nt,nt,nt,nt
CN(C)[C@@H]1C(=O)C(C(N)=O)=C(O)[C@]2(O)C(=O)C3=C(O)c4c(O)cccc4[C@@](C)(O)[C@H]3[C@H](O)[C@@H]12,nt,i,nt,nt,nt,nt,nt,nt,nt,nt
COc1cccc(C(c2nnnn2C2CCCC2)N2CCC3(CC2)C(=O)NCN3c2ccccc2)c1OC (configuration not stated),9.5%,nt,?,-16.7%,16.9%,?,nt,nt,nt,nt
COc1ccc(C(c2nnnn2C2CCCCC2)N2CCC3(CC2)C(=O)NCN3c2ccccc2)cc1 (configuration not stated),-44.2%,?,?,?,-6.2%,?,?,-21.1%,18.4µM*,-3.9%
CC(C)c1ccc(NC(=O)Cn2c(=O)oc3cc(S(=O)(=O)N4CCCC4)ccc32)cc1,-17.2%,i,-37.1%,?,-0.2%,-15.3%,nt,nt,nt,nt
O=c1[nH]c(=O)n(C2CCCCC2)c(O)c1C1=Nc2ccccc2SC(c2ccc(Cl)cc2)C1 (configuration not stated),-4.6%,i,90.9%,?,nt,23.1%,nt,nt,nt,nt
O=C1NCN(c2ccccc2)C12CCN(C(c1cccc3ccccc13)c1nnnn1Cc1ccccc1)CC2 (configuration not stated),-8.0%,nt,-38.8%,-28.3%,8.0%,?,nt,nt,nt,nt

# Screening data (PubChem)
